This passage reports growth results from PubChem BioAssay (NCI).

Molecules are shown by their SMILES. This is part of a sample that, as a whole, favours compounds with a hit. Of some 83,000 tested, about 20% had one in any assay.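 Activity criterion: percent growth below 10, measured after cells in 96-well plates were exposed to a single compound concentration for 48 hours.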 Unmarked numbers belong to inactive results.

The test system of the first assay is SN12C renal. Kind of assay: NCI-60 one-dose screen, 48 h (100 = growth as untreated, 0 = no growth, -100 = all killed). Conditions: 10 µM unless noted.
For `CCC(/C=C\C(C)=O)CC`, the growth was 98.3%.

`CCOC(=O)CO`: the growth was 104%.

`CN(C)c1ccc(O)c2c1CC1CC3C(N(C)C)C(=O)C(C(N)=O)=C(O)C3(O)C(=O)C1=C2O` (stereo not given): the growth is 35.6%.

Take `COc1ccc2c(Cl)cc(NC(=O)Nc3c(C)cccc3C)nc2c1`: the growth is 82.6%.

Take `CC(=O)c1cccs1`: the growth is 96.8%.

Take `O=C(O)c1ccc([N+](=O)[O-])cc1S(=O)(=O)O`: the growth is 103%.

Consider `C=CCC(OC(C)=O)c1ccc(C(C)C)cc1` (stereo not given), for which the growth is 104%.

On to `CCOc1ccc(C(=O)NCC(C)C)cc1`, for which the growth is 99.9%.

Regarding `Cc1ccc(NC(=O)c2ccccc2Cl)cc1`, the growth was 101%.

`Cc1cc(NC(=O)c2ccccc2)c(Cl)cc1N`: the growth is 100%.

Consider `CCCCNC(=O)c1ccc(OCC)cc1`, for which the growth is 103%.

Regarding `CC(=O)c1cccc(N(C)S(=O)(=O)c2ccc(C)cc2)c1`, the growth is 103%.

For the molecule `CC(=O)c1cc(O)ccc1O`, the growth is 97.4%.

Take `Cc1nc(O)cc(=O)[nH]1`: the growth was 109%.

Take `CCOc1ccccc1NC(=O)CCl`: the growth is 94.5%.

For the molecule `Cc1ccc(S(=O)(=O)CCCl)cc1`, the growth is 99%.

Turning to `CC(CCC#N)(CCC#N)C(=O)c1ccccc1`, the growth is 102%.

In the case of `Cc1cc(CO)c(O)c(CO)c1`, the growth is 111%.

For `O=Cc1ccc(Cl)c(Cl)c1`, the growth is 110%.

As to `CCN(C(C)=O)c1ccc([N+](=O)[O-])cc1`, the growth is 105%.

Take `Nc1cccc2cccc(O)c12`: the growth was 91%.

In the case of `Cc1cccc2ccccc12`, the growth was 100%.

In the case of `NC(=O)OCCO`, the growth is 105%.

For the molecule `N#CCCN1C(=O)CCC1C(=O)O` (stereo not given), the growth was 106%.

On to `COC(=O)c1cccc([N+](=O)[O-])c1`, for which the growth is 95.2%.

With `O=C(CC(CC(=O)c1ccccc1)c1ccccn1)c1ccccc1`, the growth was 92.6%.

On to `CC(=O)c1cccc(NS(=O)(=O)c2ccc(C)cc2)c1`, for which the growth was 89.1%.

Take `C=COC(=O)C(C)(C)C`: the growth is 93.6%.

As for `CC(=O)c1ccc(C)cc1`, the growth was 103%.

Take `O=c1[nH]c(=O)c2cc(Cl)cc(Cl)c2[nH]1`: the growth was 91%.

For the molecule `O=[N+]([O-])c1c(Cl)ncnc1Cl`, the growth was 111%.

On to `O=C1NCC2CCCC1C2` (stereo not given), for which the growth is 101%.

Consider `OC(CBr)CCBr` (stereo not given), for which the growth is 96.8%.

Another assay concerns UO-31 renal. The description is as above. Conditions: 10 µM unless noted.
For `CCC(/C=C\C(C)=O)CC`, the growth was 92.3%.

`CCOC(=O)CO`: the growth was 72.8%.

With `Cc1cc(=O)n(Nc2ccccc2)c(O)c1C#N`, the growth was 62%.

As to `CN(C)c1ccc(O)c2c1CC1CC3C(N(C)C)C(=O)C(C(N)=O)=C(O)C3(O)C(=O)C1=C2O` (stereo not given), the growth is 23.6%.

`COc1ccc2c(Cl)cc(NC(=O)Nc3c(C)cccc3C)nc2c1`: the growth is 14.4%.

As for `CC(=O)c1cccs1`, the growth is 106%.

With `O=Cc1ccc(F)cc1`, the growth was 82%.

As to `O=C(O)c1ccc([N+](=O)[O-])cc1S(=O)(=O)O`, the growth is 102%.

For the molecule `C=CCC(OC(C)=O)c1ccc(C(C)C)cc1` (stereo not given), the growth is 84.9%.

For `CCOc1ccc(C(=O)NCC(C)C)cc1`, the growth is 93.5%.

In the case of `Cc1ccc(NC(=O)c2ccccc2Cl)cc1`, the growth is 97%.

Regarding `Cc1cc(NC(=O)c2ccccc2)c(Cl)cc1N`, the growth is 86.6%.

As to `CCCCNC(=O)c1ccc(OCC)cc1`, the growth is 101%.

With `CC(=O)c1cccc(N(C)S(=O)(=O)c2ccc(C)cc2)c1`, the growth was 82.2%.

With `CC(=O)c1cc(O)ccc1O`, the growth is 88.9%.

As to `Cc1nc(O)cc(=O)[nH]1`, the growth is 72.8%.

`CCOc1ccccc1NC(=O)CCl`: the growth was 116%.

In the case of `Cc1ccc(S(=O)(=O)CCCl)cc1`, the growth is 74.2%.

Take `CC(CCC#N)(CCC#N)C(=O)c1ccccc1`: the growth was 77.1%.

Regarding `Cc1cc(CO)c(O)c(CO)c1`, the growth is 90.9%.

`O=Cc1ccc(Cl)c(Cl)c1`: the growth was 80.1%.

Consider `CCN(C(C)=O)c1ccc([N+](=O)[O-])cc1`, for which the growth was 89.7%.

Regarding `Nc1cccc2cccc(O)c12`, the growth is 52.8%.

`Cc1cccc2ccccc12`: the growth is 86.8%.

Turning to `NC(=O)OCCO`, the growth is 87.7%.

As to `CCOC(=O)C(CCC#N)(CCC#N)C(=O)OCC`, the growth is 95.2%.

`N#CCCN1C(=O)CCC1C(=O)O` (stereo not given): the growth was 101%.

Turning to `COC(=O)c1cccc([N+](=O)[O-])c1`, the growth was 98.2%.

In the case of `O=C(CC(CC(=O)c1ccccc1)c1ccccn1)c1ccccc1`, the growth was 68.6%.

Turning to `CC(=O)c1cccc(NS(=O)(=O)c2ccc(C)cc2)c1`, the growth is 77%.

For `C=COC(=O)C(C)(C)C`, the growth was 84.5%.

Consider `CSc1nc2[nH]ncc2c(=O)[nH]1`, for which the growth was 101%.

`CC(=O)c1ccc(C)cc1`: the growth is 75.7%.

Consider `O=c1[nH]c(=O)c2cc(Cl)cc(Cl)c2[nH]1`, for which the growth was 75.3%.

With `O=[N+]([O-])c1c(Cl)ncnc1Cl`, the growth was 101%.

With `O=C1NCC2CCCC1C2` (stereo not given), the growth was 92.7%.

For the molecule `OC(CBr)CCBr` (stereo not given), the growth was 103%.
